According to the supplement of paper PMC10338343:
± gives the standard deviation.

What follows are sequences tested on EfPiwi piRISC loaded with piRNA #1 (26 nt) (assay: pre-steady-state target cleavage rate (min^-1); auxiliary factor: 500 nM Ephydatia muelleri Gtsf1; guide: piRNA #1 5'p-UGAGGUAGUAGGUUGUAUAGUAUCCA; MIWI and MILI are mouse PIWI proteins and EfPiwi is from a freshwater sponge; tags in brackets are library labels; higher = faster piRNA-guided slicing of the target).
Procedure, shortened: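 In this Cleave-'n-Seq assay, uncleaved targets were sequenced and normalised to depth and to weakly complementary targets. They came from a transcribed, DNA-blocked target RNA library […] mixed with 1 nM active affinity-purified piRISC carrying one synthetic guide, with or without 500 nM GTSF1 partner protein, in HEPES–potassium acetate buffer at 33 °C for 0–8 or 0–960 min. After three trials were pooled and k3 was capped at 0.0001 min^-1, the pre-steady-state cleavage rate was obtained from a burst-and-steady-state fit.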

Sequence	pre-steady-state target cleavage rate
GGAGACCUUACUAUACAAGCCUACUACCUCA	0.00541 ± 0.0031
GGAGACCUAUCAUAUACAACCUACUACCUCA	0.0103 ± 0.0048
GGAGACGAUACUAUACAACCUGACUACCUCA	0.00426 ± 0.0019
GGAGUGGAUACUAUACAACCUUCUAGCUCA	0.00376 ± 0.0018
GGAGACCUUACUAUACAACCUUCUACCUGA	0.00341 ± 0.0028
GGAGAGGAUACUAUACAAGCCUACUACCUCA	0.00835 ± 0.005
GGAGACGAUACUAUACAACCUUACUACCUCA	0.00805 ± 0.0039
GGAGUCGAUACUAUACAACCUACUAGCUCA	0.00304 ± 0.0019
GGAGACGAUACUAUACAACCUACUACCUACA	0.00797 ± 0.0032
GGAGACCUAACUAUACAACCUCCUACCUCA	0.00446 ± 0.0029
GGAGUGGAUACUAUACAACCUACUAGGACA	0.00314 ± 0.0029
GGAGACGAUACUAUACAACCCUACUACCUCA	0.00604 ± 0.0029
GGAGUGGAUACAAUACUACCUACUACCUCA	0.00316 ± 0.0019
GGAGACCAUACUAUACAACCUACUACCUCCA	0.0119 ± 0.0039
GGAGACCAUACUACACAACCUACUACCUCA	0.0182 ± 0.0078
GGAGACCUUACUAUACACCCUACUACCUCA	0.00862 ± 0.0036
GGAGAGGAUACUAUACCACCUACUACCUCA	0.00648 ± 0.003
GGAGAGGAUACUAUACAUCCUACUAGCUCA	0.00277 ± 0.0019
GGAGAGGAUACUAUACAACCUACUUACCUCA	0.00951 ± 0.004
GGAGACCUAUGAUAUGUACCCACUACCUCA	< 0.0001

Sequence	pre-steady-state target cleavage rate
GGAGACCUUACUAUACAACCACUACCUCA	0.0103 ± 0.0057
GGAGUGGAUAGUAUACAACCUACUACCUGA	0.00315 ± 0.0017
GGAGAGGAUACUAUACAACCUUACUACCUCA	0.00845 ± 0.0045
GGAGACGAUACUAUACAACCAUACUACCUCA	0.00938 ± 0.0047
GGAGACGAUACUAUACAACCUACUACGAGA	0.00501 ± 0.0017
GGAGUGGAUACUAUACAACCUGACUACCUCA	0.00415 ± 0.002
GGAGACGAUACUAUACAACCUAGUAGCUCA	0.00474 ± 0.0023
GGAGACCAUACUAUACAACCUACUAGGAGA [g6:g23:cont:t1A]	0.00788 ± 0.0042
GGAGUGGAUACUAUACAACCUCACUACCUCA	0.00417 ± 0.0022
GGAGACCUAUGAUAACAACCUACUAGCACA	< 0.0001
GGAGUGGAUACUAUACAACGUACUACGUCA	0.0036 ± 0.0015
GGAGACCAUAUCUAUACAACCUACUACCUCA	0.124 ± 0.051
GGAGAGCAUACUUUACAACCUACUACCUCA	0.0083 ± 0.0045
GGAGUGGAUACUAUACAACCUUACUACCUCA	0.00695 ± 0.0034
GGAGUGGAUACUAUACAGACCUACUACCUCA	0.0116 ± 0.0053
GGAGAGGAUAGUAUACAACCAACUACCUCA	0.00242 ± 0.0023
GGAGACGAUACUAUAGAACCUAGUACCUCA	0.0018 ± 0.0015
GGAGAGGAUACUAUACAACUCUACUACCUCA	0.00443 ± 0.0043
GGAGUGGAUACUAUACAACCUACUUGCUCA	0.0047 ± 0.0026
GGAGACGAUCACUAUACAACCUACUACCUCA	0.0768 ± 0.029
